Results with a measured potency or affinity are listed apart. Active and inactive are the calls of the source.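 Rule for the calls: active = fitted half-maximal dose no more than twice the top valid tested dose, for compounds that lower signal; inconclusive = fit invalid, or curve flat with activity between -70 and -30; inactive = potency past limit, curve flat within ±30, or signal increasing.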
Biological target: NAD-dependent protein deacylase sirtuin-5, mitochondrial (Homo sapiens) (UniProt Q9NXA8)
Experiment: SIRT5 deacylase inhibitors, dose response, biochemical, fluorescence imaging, cherry-pick, set 6 (AID 720597);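 note: lower AMC signal can also come from blocking the trypsin step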
Conditions: Purified SirT5, succinyl-peptide-AMC/trypsin fluorescence; series mostly up to 15 µM

Chain of NAD-dependent protein deacylase sirtuin-5, mitochondrial (Homo sapiens) (Q9NXA8 whole entry, looked up): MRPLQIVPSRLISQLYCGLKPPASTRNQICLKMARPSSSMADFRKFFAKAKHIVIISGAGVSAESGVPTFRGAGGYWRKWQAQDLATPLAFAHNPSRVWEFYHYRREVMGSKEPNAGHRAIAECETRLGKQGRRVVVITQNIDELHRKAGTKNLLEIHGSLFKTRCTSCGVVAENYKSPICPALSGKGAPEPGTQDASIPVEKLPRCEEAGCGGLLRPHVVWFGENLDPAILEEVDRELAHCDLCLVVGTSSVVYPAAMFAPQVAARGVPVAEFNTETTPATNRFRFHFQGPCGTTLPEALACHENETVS

| Structure (SMILES) | outcome |
| --- | --- |
| Cc1ccc(S(=O)(=O)N(C)C[C@@H]2OCCCC[C@@H](C)Oc3ccc(NS(=O)(=O)c4ccc(Cl)cc4)cc3C(=O)N([C@H](C)CO)C[C@H]2C)cc1 | inactive |
| Cc1ccc(S(=O)(=O)N(C)C[C@@H]2OCCCC[C@H](C)Oc3ccc(NS(=O)(=O)c4ccc(Cl)cc4)cc3C(=O)N([C@@H](C)CO)C[C@H]2C)cc1 | inactive |
| C[C@H]1CN([C@@H](C)CO)C(=O)c2cc(NC(=O)Cc3ccccc3)ccc2O[C@@H]1CN(C)Cc1ccc(Oc2ccccc2)cc1 | inactive |
| C[C@@H]1CCCCO[C@H](CN(C)C(=O)Nc2ccc(C(F)(F)F)cc2)[C@@H](C)CN([C@H](C)CO)C(=O)c2cc(NS(=O)(=O)c3ccc(Cl)cc3)ccc2O1 | inactive |
| C[C@H](CO)N1C[C@H](C)[C@@H](CN(C)S(=O)(=O)c2ccccc2)Oc2ccc(NC(=O)Nc3ccc(C(F)(F)F)cc3)cc2CC1=O | inactive |
| COc1ccc(S(=O)(=O)N(C)C[C@H]2Oc3ncc(/C=C/c4ccccc4)cc3C(=O)N([C@H](C)CO)C[C@@H]2C)cc1 | inactive |
| Cc1ccccc1S(=O)(=O)N[C@H]1CC[C@@H](CCn2cc(Cc3ccccc3)nn2)O[C@H]1CO | inactive |
| C[C@@H]1CN([C@@H](C)CO)C(=O)c2cc(C#CC3CCCCC3)cnc2O[C@H]1CN(C)S(=O)(=O)c1cccc(F)c1 | inactive |
| C[C@@H]1CN([C@H](C)CO)C(=O)c2cc(NC(=O)CCC(F)(F)F)ccc2O[C@@H](C)CCCCO[C@@H]1CN(C)Cc1ccc(C(F)(F)F)cc1 | inactive |
| COc1ccc(S(=O)(=O)Nc2ccc3c(c2)C(=O)N([C@@H](C)CO)C[C@@H](C)[C@@H](CN(C)S(=O)(=O)c2ccc(Cl)cc2)OCCCC[C@H](C)O3)cc1 | inactive |
| CN(C)C(=O)c1cccc(-c2ccc([C@@H]3[C@H]4CN(S(C)(=O)=O)CCCCN4[C@H]3CO)cc2)c1 | inactive |
| CO[C@H]1CN(C)C(=O)c2cc(NC(=O)NC(C)C)ccc2OC[C@@H](C)N(C(=O)CC2CC2)C[C@@H]1C | inactive |
| Cc1ccc(NC(=O)C2CC(=O)n3ncnc3N2)cc1 (centres undefined) | inactive |
| C[C@@H]1CN([C@H](C)CO)C(=O)c2cccc(NC(=O)Nc3ccc(C(F)(F)F)cc3)c2O[C@H]1CN(C)C(=O)Nc1cccc2ccccc12 | inactive |
| CN(C)C(=O)[C@@H]1[C@@H](CO)[C@@H]2Cn3c(ccc(-c4ccccc4)c3=O)[C@H]1N2CCc1ccccc1 | inactive |
| C[C@@H]1CN([C@@H](C)CO)C(=O)c2cc(NS(=O)(=O)c3ccc(F)cc3)ccc2O[C@@H](C)CCCCO[C@H]1CN(C)Cc1ccc(C(F)(F)F)cc1 | inactive |
| Cc1ccc(-c2cnc3c(c2)C(=O)N([C@@H](C)CO)C[C@H](C)[C@@H](CN(C)C(=O)c2cccnc2)O3)cc1 | inactive |
| Cc1ccc(S(=O)(=O)N(C)C[C@H]2OCCCC[C@@H](C)Oc3ccc(NS(=O)(=O)c4ccc(Cl)cc4)cc3C(=O)N([C@H](C)CO)C[C@H]2C)cc1 | inactive |
| Cc1ccc(S(=O)(=O)N(C)C[C@H]2OCCCC[C@H](C)Oc3ccc(NS(=O)(=O)c4ccc(F)cc4)cc3C(=O)N([C@H](C)CO)C[C@@H]2C)cc1 | inactive |
| CCCC#Cc1ccc([C@H]2[C@H]3CN(S(=O)(=O)Cc4ccccc4)CCCCN3[C@H]2CO)cc1 | inactive |

| Structure (SMILES) | outcome |
| --- | --- |
| CN(C)c1ccc2c(c1)[C@@H]1C[C@@H](CC(=O)NCc3ccccc3)O[C@H](CO)[C@@H]1O2 | inactive |
| CCCNC(=O)N(C)C[C@@H]1Oc2ncc(Br)cc2C(=O)N([C@H](C)CO)C[C@@H]1C | inactive |
| C[C@@H]1CN([C@@H](C)CO)C(=O)c2cc(NC(=O)Nc3ccc(F)cc3)ccc2O[C@@H]1CN(C)S(=O)(=O)c1ccc(Cl)cc1 | inactive |
| Cc1noc(C)c1NC(=O)N[C@@H]1C=C[C@@H](CC(=O)Nc2ccccc2)O[C@H]1CO | inactive |
| COc1ccc(S(=O)(=O)N(C)C[C@@H]2Oc3ncc(C#CCN(C)C)cc3C(=O)N([C@H](C)CO)C[C@@H]2C)cc1 | inactive |
| CCCNC(=O)N1CC(=O)N2[C@H](CO)[C@@H](c3ccc(-c4ccc(F)cc4)cc3)[C@@H]2C1 | inactive |
| COc1ccc(CN(C)C[C@@H]2Oc3ccc(NC(=O)CCC(F)(F)F)cc3C(=O)N([C@H](C)CO)C[C@H]2C)cc1 | inactive |
| C[C@@H]1CN([C@@H](C)CO)C(=O)c2c(c3ccccc3n2C)-c2ccccc2CO[C@@H]1CN(C)Cc1cccc2c1OCCCO2 | inactive |
| COc1ccc(NC(=O)N(C)C[C@@H]2Oc3cc(C#CCC(C)C)ccc3S(=O)(=O)N([C@@H](C)CO)C[C@@H]2C)cc1 | inactive |
| Cc1ccc(-c2ccc(C3[C@@H]4CN(S(=O)(=O)c5cccc(C)c5)C[C@H]3N4)cc2)cc1 (some centres undefined) | inactive |
| C[C@H](CO)N1C[C@H](C)[C@@H](CN(C)Cc2ccccc2C(F)(F)F)OCc2ccccc2-c2ccccc2C1=O | inactive |
| C[C@@H]1CN([C@H](C)CO)C(=O)c2c(c3ccccc3n2C)-c2ccccc2CO[C@@H]1CN(C)Cc1cccc2c1OCCCO2 | inactive |
| CCCNC(=O)N1[C@H](CO)[C@H](c2ccccc2)C12CN(C(=O)CC1CC1)C2 | inactive |
| C[C@@H]1CN([C@@H](C)CO)S(=O)(=O)c2ccc(/C=C/c3ccccc3)cc2O[C@H]1CN(C)C(=O)NC1CCCCC1 | inactive |
| COc1ccc(S(=O)(=O)N(C)C[C@H]2OCCCC[C@H](C)Oc3ccc(NS(=O)(=O)c4ccc(C)cc4)cc3C(=O)N([C@H](C)CO)C[C@H]2C)cc1 | inactive |
| C[C@@H]1CN([C@H](C)CO)C(=O)c2cc(NS(=O)(=O)c3ccc(Cl)cc3)ccc2O[C@@H](C)CCCCO[C@@H]1CN(C)Cc1ccc2c(c1)OCO2 | inactive |
| CCC(=O)N1C[C@H]2[C@@H](c3ccccc31)[C@@H](CO)N2Cc1cc(F)ccc1F | inactive |
| COc1ccc(S(=O)(=O)Nc2ccc3c(c2)C(=O)N([C@H](C)CO)C[C@@H](C)[C@H](CN(C)S(=O)(=O)c2ccc(Cl)cc2)OCCCC[C@H](C)O3)cc1 | inactive |
| COc1ccccc1S(=O)(=O)N(C)C[C@H]1Oc2cc(C#CCC(C)C)ccc2S(=O)(=O)N([C@H](C)CO)C[C@@H]1C | inactive |

— PubChem BioAssay AID720597 (Broad Institute, 2013)
